Source: PubChem BioAssay
JMJD2A Tudor inh = JMJD2A Tudor domain (human) inhibition | hit rate 4.4% among 390,000 | O75164 | Potency, µM (series often up to 114 µM), for inactives: at the top dose activity change, negative = inhibition, actives largely listed as inhibitors | AlphaScreen JMJD2A-Tudor / H3K4me3 peptide binding | AID 504339; note: potency is the fitted concentration of half-maximal effect; % is set by controls: 0 for no effect and ±100 for the full control effect; nearly all actives have a fitted effect of over 50% in size
G9a inh = inhibitors of human histone lysine methyltransferase G9a; Q96KQ7; G9a H3K9 monomethylation, AlphaScreen, 2 h; Potency, µM (doses to about 102 µM), without a hit: at the highest dose activity, negative = inhibition, most hits filed as inhibitors; hit rate 8.8% among 350,000; AID 504332; note: potency is the fitted concentration of half-maximal effect; % is set by controls: 0 for no effect and ±100 for the full control effect; nearly all actives have a fitted effect of over 75% in size
Target sequence (Q96KQ7 913-1193 limits assumed): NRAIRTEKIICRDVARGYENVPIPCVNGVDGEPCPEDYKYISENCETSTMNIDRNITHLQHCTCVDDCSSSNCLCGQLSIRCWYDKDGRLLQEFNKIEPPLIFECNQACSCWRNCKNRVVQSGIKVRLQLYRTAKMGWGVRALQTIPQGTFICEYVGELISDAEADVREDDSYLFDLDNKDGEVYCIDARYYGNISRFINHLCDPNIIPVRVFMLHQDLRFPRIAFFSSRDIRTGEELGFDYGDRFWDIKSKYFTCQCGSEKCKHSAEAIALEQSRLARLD
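AlphaScreen detection with an anti-monomethyl H3K9 antibody quantified product after a 2 h room-temperature reaction containing 500 nM biotinylated H3K9 peptide, 20 µM SAM and 20 nM enzyme, which had been preincubated 15 min with compound.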
PI5P4K alpha inh = blocks human PI5P4K alpha kinase activity; hit rate 1.2% among 330,000; PI5P4Kalpha enzyme, ADP-Glo luminescence, 60 min; stronger effect = lower value; max response, %; P48426; active = max response of -50% or lower; inconclusive = between -30% and -50%; inactive = -30% or higher; note: value at the top dose of about 77 µM; % is set by controls: 0 for no effect and ±100 for the full control effect
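Enzyme plus substrate dispensed, test compounds pinned in, then ATP (5 microM final) added. After 60 min at RT, ADP-Glo reagent 1 for 45 min and reagent 2 for 30 min preceded luminescence imaging.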
HP1b binding inh = blocks HP1-beta chromodomain binding to methylated histone tails; P83916; AlphaScreen HP1-beta / biotin-H3K9me3 peptide binding; Potency, µM (series often up to 114 µM), without a hit: at the top dose activity change, negative = inhibition, actives largely listed as inhibitors; hit rate 0.56% among 390,000; note: potency is the fitted concentration of half-maximal effect; nearly all actives have a fitted effect of over 70% in size
Target sequence (P83916 whole entry, looked up): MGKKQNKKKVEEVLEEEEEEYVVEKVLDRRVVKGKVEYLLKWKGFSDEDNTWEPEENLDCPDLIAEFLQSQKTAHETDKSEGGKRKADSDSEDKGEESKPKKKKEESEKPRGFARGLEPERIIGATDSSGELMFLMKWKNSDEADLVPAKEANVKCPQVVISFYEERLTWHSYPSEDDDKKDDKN
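HP1-beta protein (50 nM final) preincubated 30 min at room temperature with biotinylated H3(1-18)K9me3 peptide (50 nM) in PBS pH 7.4, 0.01% Tween-20, then compound added for 30 min. AlphaScreen streptavidin donor/nickel chelate acceptor beads (10 ug/mL final), 30 min dark, luminescence read.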
BAZ2B block = blocks human BAZ2B; AlphaScreen BAZ2B-H3K14Ac peptide displacement; AID 504333; Potency, µM (highest dose often 114 µM), for inactives: at the top dose activity change, negative = inhibition, hits mostly inhibitors; Q9UIF8; hit rate 4.4% among 360,000; note: potency is the fitted concentration of half-maximal effect; % is set by controls: 0 for no effect and ±100 for the full control effect; nearly all actives have a fitted effect of over 60% in size
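Inhibition is scored as reduced AlphaScreen emission. The BAZ2B/b-H3(5-23)K14Ac complex (50 nM each) in PBS pH 7.4, 0.01% Tween-20 meets compound (up to 110 uM) for 30 min at RT before bead addition.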
PLK1 PBD block = PLK1 (human) polo-box domain binding inhibition | P53350 | Plk1 PBD binding of FITC phosphopeptide, fluorescence polarization | Potency, µM, without a hit: max response, negative = inhibition, most hits filed as inhibitors | hit rate 2.8% among 360,000 | AID 720504; note: potency is the fitted concentration of half-maximal effect; series mostly up to about 57 µM; % is set by controls: 0 for no effect and ±100 for the full control effect; nearly all actives have a fitted effect of over 65% in size
Numbers without * were called inactive; ? = inconclusive; . = no result given; [ ] = another dose, or the depositor's remark. Only some compounds are listed: those with a hit (about 12% of all), similar ones and a draw of the others. Unless noted, calls come from the whole dose curve; as a rule, active = well fitted curve in the direction sought with a large enough effect; inconclusive = small, poorly fitted or top-dose-only effect, or another doubt; inactive = no such curve, though single readings can be large; an effect the other way counts as inactive or inconclusive.

SMILES	JMJD2A Tudor inh	G9a inh	PI5P4K alpha inh	HP1b binding inh	BAZ2B block	PLK1 PBD block
Cc1ccc(OCc2nc3ccccc3n2C(C)C(=O)Nc2c(C)cccc2C)cc1 (configuration not stated)	.	.	?	.	.	-16%
CCOc1ccccc1NC(=O)c1c(NCc2sccc2C)sc2c1CCCCC2	?	10µM*	.	4%	?	.
COC(=O)C(N)CS (configuration not stated)	.	-46%[2.33 µM]	.	.	.	.
CCOC(=O)N1CCN(c2cc(=O)n(-c3ccc(Br)cc3)c(=O)[nH]2)CC1	-17%	?	1	-1%	1%	-13%
CC(=O)Nc1cccc(NC(=O)CSc2ccc(-c3ccco3)nn2)c1	?	40µM*	?	17%	?	?
COc1ccc(NC(=O)c2cc3ccccc3cc2O)cc1	?	-44%	-3	-18%	-11%	30µM*
CCN(C(=O)CN1C(=O)/C(=C/c2ccccc2)SC1=S)C1CCS(=O)(=O)C1 (configuration not stated)	-6%	3%[59 µM]	-3	27%	-16%	-9%
Cc1ccc(C)c(NC(=S)N2CCN(c3cccc(C(F)(F)F)c3)CC2)c1	0%	4%[59 µM]	-1	20%	2%	-6%
Cc1cccc(NC(=O)c2oc3ccccc3c2NC(=O)c2cc(=O)c3cc(Cl)ccc3o2)c1	-3%	-29%[59 µM]	.	32%	-7%	.
CC(=O)c1ccc(Sc2ccccc2)c([N+](=O)[O-])c1	?	22µM*	3	?	?	4%
Cc1cccc(C)c1NC(=O)Cn1c(=O)n(Cc2ccccc2)c(=O)c2c(C)c(C(=O)N(C)C)sc21	-14%	0%[59 µM]	.	16%	-3%	.
CC(C)(C)NC[C@H](O)COc1cccc2c1CCC(=O)N2	.	23%[21.5 µM]	.	.	.	.
Cc1[nH]n(C(N)=S)c(=O)c1C(c1ccccc1)C(C#N)C#N (configuration not stated)	9%	?	-10	33%	12%	?
CCOC(=O)c1c(NC(=O)COc2ccccc2)sc(C(C)=O)c1C	-1%	13µM*	.	?	5%	.
Cc1ccccc1OCC(=O)NNC(=S)NC(=O)c1ccccc1[N+](=O)[O-]	5%	-11%[59 µM]	-3	-5%	1%	-13%
CC(OC(=O)c1ccc(Cl)c(S(=O)(=O)N2CCOCC2)c1)C(=O)NC1CCCCC1C (configuration not stated)	3%	15%[0.501 µM]	5	31%	-19%	-3%
COc1cccc(C(=O)Nc2nc(-c3ccncc3)cs2)c1	-16%	32µM*	?	7%	.	?
CCOC(=O)c1ccccc1NC(=O)CN1CCCN(Cc2cccc(Cl)c2)S1(=O)=O	-6%	-6%[59 µM]	.	36%	-1%	.
Cc1cccc2nc(-c3ccccn3)c(Nc3ccc(F)cc3)n12	45µM*	-3%[59 µM]	.	19%	16µM*	.
Cc1c(C(=O)NC2CCS(=O)(=O)C2)oc2ccccc12 (configuration not stated)	-2%	45µM*	0	51%	23%	-5%
Cc1ccc(-c2ccc(CCC(=O)O)n2-c2cccc(C(=O)O)c2)cc1	-26%	45µM*	-10	10%	-12%	-9%
Cc1ccc(-n2nc(CO)c(C(=O)NCCC(C)C)n2)cc1C	-6%	0%[59 µM]	.	27%	0%	.
COc1ccc(-c2ncc3ccccn23)cc1	-30%	-41%	12	14%	-16%	-11%
C/C=C/c1ccc(OCCn2cncn2)c(OC)c1	40µM*	14µM*	-3	?	50µM*	-2%
O=C(O)c1ccc(/C=C2\CCCc3c2nc2ccccc2c3C(=O)O)cc1	-5%	?	-13	23%	-11%	-7%
SMILES	JMJD2A Tudor inh	G9a inh	PI5P4K alpha inh	HP1b binding inh	BAZ2B block	PLK1 PBD block
CC(=O)c1cccc(Nc2nc(-c3ccccc3)nc3ccccc23)c1	-22%	50µM*	0	2%	-1%	6%
CC(=O)NC(c1ccc(N(C)C)cc1)c1cc(Cl)c2cccnc2c1O (configuration not stated)	.	.	-23	.	.	-4%
CCc1cc2c(cc3c(=O)n(CC(=O)NC4CCCCC4)nc(CC)n32)s1	-10%	?	.	1%	-2%	.
O=C(CCS(=O)(=O)Cc1ccccc1)N1CCN(Cc2ccccc2)CC1	-10%	50µM*	.	17%	11%	-7%
CCC(=O)OCCCNc1nc(-c2ccc(Cl)cc2)nc2ccccc12	43%	-6%[59 µM]	.	91%	29%	.
COc1cc(NC(=O)c2ccc(S(=O)(=O)N(C)c3ccccc3OC)cc2)cc(OC)c1	-17%	.	6	15%	.	4%
c1ccc(N2CCN(c3nc(-c4ccccn4)nc4ccccc34)CC2)cc1	?	?	?	?	1.8µM*	11µM*
CCOc1ccc(/C(C)=N/N2C(=O)C(CC(=O)Nc3ccc(OC)cc3[N+](=O)[O-])SC2=Nc2cccc(C)c2C)cc1 (configuration not stated)	-29%	35µM*	1	9%	-38%	-12%
O=C(OC(C(=O)Nc1ccc(Cl)cc1C(F)(F)F)c1ccccc1)c1c(Cl)cccc1Cl (configuration not stated)	-23%[57.1 µM]	-1%[59 µM]	-6	?	8%	30µM*
O=C(COc1ccccc1)NS(=O)(=O)c1ccccc1	-6%	3.5µM*	-2	31%	-16%	-4%
CCN(CC)S(=O)(=O)c1cc(NC(=O)c2ccc3c(c2)NC(=O)C(C)S3)ccc1C (configuration not stated)	-30%	1µM*	?	?	-2%	8.4µM*
COc1ccccc1N1CCN(C(c2ccccc2)c2nnnn2Cc2ccccc2)CC1 (configuration not stated)	-17%	.	.	21%	.	.
O=C1CC(Nc2ccc(N3CCOCC3)cc2)C(=O)N1Cc1ccccc1 (configuration not stated)	?	8.9µM*	.	-20%	?	-11%
CCCCNc1nc2c(S(=O)(=O)c3ccc(C)cc3)nnn2c2ccsc12	-20%	-3%[59 µM]	.	18%	-24%	.
CCOC(=O)C1=CCN(Cc2ccccc2)CC1	-9%	.	-2	39%	-1%	-10%
